# In PubChem BioAssay (EPA / NIEHS):
# Values joined by “and” are separate entries in the source; they are usually repeats but may differ in a detail not shown here. Equal entries are not always repeated. Results filed as inconclusive are left out. The source holds several records for some structures; these can differ, active in one and inactive in another. Active and inactive are the calls of the source. The calls were made as follows: active = hit-call score of the fitted dose curve at least 0.9, where 1 is the maximum; inconclusive = response in the unintended direction; inactive = score below 0.9.
# Columns and labels:
# [1] = target: Cellular tumor antigen p53 (Homo sapiens) (UniProt P04637); test: TOX21_p53_BLA_p5_ratio: Tox21 HCT-116 p53 Agonism Beta-lactamase Assay, Ratio, Phase 5 (AID 2283599)
# Sequence of Cellular tumor antigen p53 (Homo sapiens) (P04637 whole entry, looked up): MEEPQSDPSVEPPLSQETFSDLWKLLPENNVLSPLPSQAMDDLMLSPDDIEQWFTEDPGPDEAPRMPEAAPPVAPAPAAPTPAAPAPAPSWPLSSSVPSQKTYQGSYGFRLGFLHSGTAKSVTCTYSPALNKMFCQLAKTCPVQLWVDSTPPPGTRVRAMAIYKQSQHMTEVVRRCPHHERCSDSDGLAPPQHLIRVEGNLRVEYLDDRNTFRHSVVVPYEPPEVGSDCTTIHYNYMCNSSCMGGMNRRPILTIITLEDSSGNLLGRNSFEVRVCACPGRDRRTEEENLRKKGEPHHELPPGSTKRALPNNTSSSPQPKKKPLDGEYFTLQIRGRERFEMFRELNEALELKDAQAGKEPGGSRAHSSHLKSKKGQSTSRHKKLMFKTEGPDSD
# Summary of the method: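 Beta-lactamase reporter ratio (blue 460 nm over green 530 nm, 405 nm excitation) after 2 h CCF4-AM loading, in HCT-116 cells exposed 16 h at 37 C to compounds pinned at 217-fold dilution. Increases relative to DMSO baseline scored.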
# [2] = target: Cellular tumor antigen p53 (Homo sapiens) (UniProt P04637); test: TOX21_p53_BLA_p4_ratio: Tox21 HCT-116 p53 Agonism Beta-lactamase Assay, Ratio, Phase 4 (AID 2283601)
# Summary of the method: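 Signal is the blue/green (460nm/530nm) ratio of cleaved versus uncleaved CCF4-AM substrate, read after 2 h substrate loading. Cells were HCT116 carrying the p53-responsive beta-lactamase reporter, dosed 16 h at 37C, 5% CO2; CellTiter-Glo measured in parallel.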
# [3] = TOX21_p53_BLA_p5_viability: Viability Assessment in the Tox21 HCT-116 p53 Agonism Beta-lactamase Assay, Phase 5 (AID 2283600)
# Summary of the method: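 Viability is taken from cellular ATP content, measured by luciferase luminescence in the same wells after the beta-lactamase ratio read. Cells are seeded at 4000 per well and exposed to DMSO-dissolved compounds, diluted 217-fold, for 16 h.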
# [4] = Tanguay_ZF_120hpf_MORT_legacy: (Legacy) Oregon State University Tanguay Lab 120 Hour Post-fertilization zebrafish Assay for Mortality (AID 2283633)
# Summary of the method: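 Mortality endpoint from a multiplexed whole-embryo zebrafish screen. Dechorionated wild-type embryos received compound at 6 hpf and remained under static exposure at 28C until 120 hpf, with death noted as a present/absent call.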
# [5] = Tanguay_ZF_120hpf_AXIS_legacy: (Legacy) Oregon State University Tanguay Lab 120 Hour Post-fertilization zebrafish Assay for Body Axis Malformation (AID 2283635);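 as to AC50: potency for an increased fraction of larvae scored with body axis malformation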
# Summary of the method: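 Static 6–120 hpf chemical exposure of dechorionated wild-type 5D zebrafish, one per well at 28C; morphology endpoint scored binary at 120 hpf relative to DMSO control.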
# [6] = Tanguay_ZF_120hpf_EYE_legacy: (Legacy) Oregon State University Tanguay Lab 120 Hour Post-fertilization zebrafish Assay for Eye Malformation (AID 2283636);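 also: binary presence or absence of eye malformation scored by brightfield in 120 hpf larvae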
# Summary of the method: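 Binary brightfield scoring of eye defects at 120 hpf after static exposure from 6 hpf of single pronase-dechorionated wild-type embryos (28C, 0.64% DMSO). Non-mortality endpoints omitted where embryos died; fit vs DMSO.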
# [7] = Tanguay_ZF_120hpf_JAW_legacy: (Legacy) Oregon State University Tanguay Lab 120 Hour Post-fertilization zebrafish Assay for Jaw Malformation (AID 2283638)
# Summary of the method: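 Static waterborne exposure of dechorionated wild-type (Tropical 5D) zebrafish from 6 to 120 hpf at 28C, 0.64% DMSO vehicle; 5uM trimethyltin chloride served as positive control. Jaw morphology recorded as binary at 120 hpf.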
# [8] = Tanguay_ZF_120hpf_OTIC_legacy: (Legacy) Oregon State University Tanguay Lab 120 Hour Post-fertilization zebrafish Assay for Otic Vesicle Malformation (AID 2283639)
# Summary of the method: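 Binary scoring of otic vesicle defects at 120 hpf in zebrafish (Tropical 5D) held under static exposure at 28C, sealed and shaded, with final DMSO 0.64%. Embryos dying by 24 or 120 hpf excluded; fitted positively against DMSO.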
# [9] = Tanguay_ZF_120hpf_PE_legacy: (Legacy) Oregon State University Tanguay Lab 120 Hour Post-fertilization zebrafish Assay for Pericardial Edema (AID 2283640);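 as to AC50: potency for increased incidence of pericardial edema versus DMSO baseline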
# Summary of the method: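 Read-out is the presence or absence of pericardial edema at 120 hpf under brightfield, with gain of signal fitted against DMSO controls. Larvae (5D wild-type) were statically exposed at 28C with 0.64% final DMSO.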
# [10] = Tanguay_ZF_120hpf_BRAI_legacy: (Legacy) Oregon State University Tanguay Lab 120 Hour Post-fertilization zebrafish Assay for Brain Malformation (AID 2283641)
# Summary of the method: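 Brain malformation in Tropical 5D zebrafish was recorded as a binary endpoint after static compound exposure from early development to 120 hpf at 28C. Activity was analysed against DMSO as negative control.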
# [11] = Tanguay_ZF_120hpf_SOMI_legacy: (Legacy) Oregon State University Tanguay Lab 120 Hour Post-fertilization zebrafish Assay for Somite Malformation (AID 2283647)
# Summary of the method: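 5D WT zebrafish; chorion removed 4 hpf; 1 embryo/well from 6 hpf; static exposure to 120 hpf, 28C, 0.64% DMSO final. Endpoint: somite malformation, binary, brightfield. Mortality excluded.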
# [12] = Tanguay_ZF_120hpf_PFIN_legacy: (Legacy) Oregon State University Tanguay Lab 120 Hour Post-fertilization zebrafish Assay for Pectoral Fin Malformation (AID 2283648);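 also: each larva judged yes or no for fin defect by brightfield with dead larvae skipped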
# Summary of the method: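 Pectoral fin malformation was recorded as a binary endpoint at 120 hpf in wild-type Tropical 5D larvae, which had been dechorionated and exposed statically from 6 hpf at 28C in 0.64% DMSO. Dead embryos were excluded.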
# [13] = Tanguay_ZF_120hpf_CIRC_legacy: (Legacy) Oregon State University Tanguay Lab 120 Hour Post-fertilization zebrafish Assay for Circulatory Malformation (AID 2283651)
# Summary of the method: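 Binary circulatory malformation call at 120 hpf by brightfield imaging of zebrafish larvae; chorion removed at 4 hpf, static exposure from 6 hpf in sealed dark plates at 28C, final DMSO 0.64%; non-mortality endpoints skipped if embryo died.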
# [14] = Tanguay_ZF_120hpf_SWIM_legacy: (Legacy) Oregon State University Tanguay Lab 120 Hour Post-fertilization zebrafish Assay for Swim Bladder Malformation (AID 2283654);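 also: swim bladder malformation in each larva scored yes or no under brightfield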
# Summary of the method: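 Scoring is binary for swim bladder defects at 120 hpf, by brightfield inspection of zebrafish larvae. Embryos were exposed singly from 6 hpf after pronase dechorionation, at 28C with 0.64% DMSO; mortality excluded scoring.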
# [15] = Tanguay_ZF_120hpf_TRUN_legacy: (Legacy) Oregon State University Tanguay Lab 120 Hour Post-fertilization zebrafish Assay for Truncated Body (AID 2283655)
# Summary of the method: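 5D wild-type larvae; pronase dechorionation; static exposure 6→120 hpf, 28C; DMSO 0.64% final; 5uM trimethyltin chloride positive control. Readout: presence/absence of truncated body, analyzed relative to DMSO.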
# [16] = Tanguay_ZF_120hpf_SNOU_legacy: (Legacy) Oregon State University Tanguay Lab 120 Hour Post-fertilization zebrafish Assay for Snout Malformation (AID 2283637)
# Summary of the method: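 Binary snout-malformation call at 120 hpf in wild-type 5D embryos, chorion removed by pronase, under static exposure from 6 hpf at 28C (0.64% DMSO). Embryos dying by 24 or 120 hpf excluded.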
# [17] = Tanguay_ZF_120hpf_PIG_legacy: (Legacy) Oregon State University Tanguay Lab 120 Hour Post-fertilization zebrafish Assay for Pigmentation Malformation (AID 2283650)
# Summary of the method: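 Pigment malformation recorded as a binary call at 120 hpf in zebrafish (Tropical 5D) exposed singly from 6 hpf after pronase dechorionation. Static, sealed, 28C exposure, 0.64% DMSO; mortality excludes scoring; positive-direction fit against DMSO.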
# [18] = Tanguay_ZF_120hpf_CFIN_legacy: (Legacy) Oregon State University Tanguay Lab 120 Hour Post-fertilization zebrafish Assay for Caudal Fin Malformation (AID 2283649)
# Summary of the method: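 Embryos were collected from Tropical 5D wild-type adults and dechorionated at 4 hpf. At 6 hpf each was exposed, one per well, at 0.64% DMSO and 28C. At 120 hpf fin morphology was scored; dead embryos were excluded.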
structure (smiles),measurement,setting,value
CCC[CH2][Sn]([CH2]CCC)([CH2]CCC)[CH2]CCC,AC50,[1],44.3 µM (active)
same,AC50,[2],68.7 µM (active)
CCCCC(CC)C(=O)Cl (stereo not drawn),outcome,[1],inactive
same,outcome,[3],inactive
same,outcome,[2],inactive
CC(C)[N+](=O)[O-],outcome,[1],inactive
same,outcome,[3],inactive
same,outcome,[2],inactive
Cc1cccc(C)c1NC(=O)CN1CCCC1=O,outcome,[1],inactive
same,outcome,[3],inactive
same,outcome,[2],inactive
O=[N+]([O-])c1cccc2ccccc12,outcome,[1],inactive
same,outcome,[2],inactive
CC(C)(c1ccccc1)c1cc(-n2nc3ccccc3n2)c(O)c(C(C)(C)c2ccccc2)c1,outcome,[1],inactive
same,outcome,[2],inactive
CCOP(=S)(OCC)O/N=C(\C#N)c1ccccc1,outcome,[1],inactive
same,outcome,[2],inactive
CCN(CC)C(=O)C(Cl)=C(C)OP(=O)(OC)OC,outcome,[1],inactive
same,outcome,[3],inactive
same,outcome,[2],inactive
CCCCCCCCCCCCc1cccc(S(=O)(=O)O)c1,outcome,[4],inactive
same,outcome,[5],inactive
same,outcome,[6],inactive
same,outcome,[7],inactive
same,outcome,[8],inactive
same,outcome,[9],inactive
same,outcome,[10],inactive
same,outcome,[11],inactive
same,outcome,[12],inactive
same,outcome,[13],inactive
same,outcome,[14],inactive
same,outcome,[15],inactive
CCCCOC(C)=O,outcome,[2],inactive
O=[N+]([O-])c1ccc(Cl)c([N+](=O)[O-])c1,AC50,[1],32.3 µM (active) and 74.9 µM (active)
same,AC50,[2],22.7 µM (active)
same,outcome,[2],inactive
CC(C)O.CC(C)O.OCCN(CCO)CCO.OCCN(CCO)CCO.[Ti],outcome,[4],inactive
same,outcome,[5],inactive
same,outcome,[16],inactive
same,outcome,[7],inactive
same,outcome,[8],inactive
same,outcome,[9],inactive
same,outcome,[10],inactive
same,outcome,[11],inactive
same,outcome,[17],inactive
same,outcome,[13],inactive
same,outcome,[14],inactive
BrCc1ccc(Br)cc1,outcome,[1],inactive
same,outcome,[2],inactive
Clc1cccc(Cl)c1Cl,outcome,[4],inactive
same,outcome,[5],inactive
same,outcome,[6],inactive
same,outcome,[16],inactive
same,outcome,[7],inactive
same,outcome,[8],inactive
same,outcome,[9],inactive
same,outcome,[10],inactive
same,outcome,[11],inactive
same,outcome,[12],inactive
same,outcome,[18],inactive
same,outcome,[17],inactive
same,outcome,[13],inactive
same,outcome,[14],inactive
same,outcome,[15],inactive
CN(C)C(=S)S,outcome,[4],inactive
same,AC50,[5],0.946 µM (active)
same,outcome,[6],inactive
same,outcome,[16],inactive
same,outcome,[7],inactive
same,AC50,[9],3.42 µM (active)
same,outcome,[10],inactive
same,outcome,[11],inactive
same,outcome,[12],inactive
same,outcome,[17],inactive
same,outcome,[13],inactive
same,outcome,[14],inactive
same,outcome,[15],inactive
CCN(N=O)C(N)=O,outcome,[2],inactive
CCCCN(CCCCO)N=O,outcome,[3],inactive
COCCl,outcome,[3],inactive
same,outcome,[2],inactive
O=C(Cl)OCCOCCOC(=O)Cl,outcome,[3],inactive
same,outcome,[2],inactive
